Bioassay records: PubChem, Broad Institute
Shn3 inh set2 – reduces Shn3 3'UTR luciferase signal in osteoblasts; inhibition, % at 12.5 µM; 360,000 compounds, 0.52% hits; Clone20 osteoblast Shn3 3'UTR firefly luciferase, 24 h;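 active means mean inhibition of at least 75% with every replicate also reaching 75%; inconclusive means mean inhibition at least 75% but some replicate below; inactive means mean inhibition below 75%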;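 further: 0% = median of neutral control wells and 100% = pilot-screen positive control compound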
PAX8 inh HTS – PAX8 transcriptional activity inhibition; 360,000 compounds, 1.2% hits; RMG-I TPO-luciferase reporter, SteadyGlo, 24 h; AID 652154; inhibition, % at 12.6 µM;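 active means mean replicate inhibition at least 60% with every replicate also reaching 60%; inconclusive means only one of the two criteria is met; inactive means mean below 60% and not all replicates reaching 60%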;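 further: luciferase light reporting Pax8 driven TPO promoter activity; plate controls were median of neutral control wells for no effect and mitoxantrone controls for full effect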
LMP1 NFkB inh – reduces LMP1-driven NF-kappaB luciferase signal | LMP1-induced NF-kappaB luciferase reporter cells, luminescence | inhibition, % at 12.5 µM | 350,000 compounds, 0.69% hits; in the data active means inhibition above about 41%; inconclusive means no clear call, values can overlap the other calls;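 further: 0% = neutral control wells and 100% = reference inhibitor control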
LGR2 inh – blocks bursicon-induced cAMP signaling via Drosophila LGR2 | HEK293 LGR2, CRE-luciferase, bursicon-stimulated, 4 h | inhibition, % at 9.99 µM | 380,000 compounds, 0.35% hits | AID 720647;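 active means drop in luminescence signal, shown as inhibition above about 50% in the replicate tests, limit read from the data, passing the limit was not always enough; inconclusive means probably only some replicates passing the limit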;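 further: agonist challenge used bursicon conditioned medium at about half maximal strength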
MITF TRPM1 inh – inhibitors of MITF-driven TRPM1 promoter in melanoma cells; 330,000 compounds, 0.83% hits; AID 488899; inhibition, % at 12.5 µM; SK-MEL-5 TRPM1 promoter luciferase, 24 h;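 active means mean inhibition across replicates of 60% or more, whatever share of single replicates reaches that level; inconclusive means some that reach 60%, reason not given; inactive means mean inhibition across replicates below 60%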
EWS-Fli inh – EWS/Fli transcriptional activity inhibition | AID 651661 | A673 NR0B1-luciferase reporter, viability-normalised | inhibition, % at 12.6 µM | 350,000 compounds, 0.67% hits;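 active means mean inhibition of at least 50% after viability correction, with every replicate also passing that limit; inconclusive means mean reaches 50% but only one of two replicates passes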;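 further: firefly luciferase signal divided by Alamar Blue viability fluorescence both relative to DMSO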
Active calls of the source: *. An excerpt weighted towards active compounds, which were near 2.2% of everything screened.

How did Cc1ccc(NC2=C/C(=N/S(=O)(=O)c3cccs3)c3ccccc3C2=O)cc1 do in these assays?
Shn3 inh set2: 97.2*; PAX8 inh HTS: 53.2; LMP1 NFkB inh: 80.0*; MITF TRPM1 inh: 105.4*; EWS-Fli inh: 24.5

How did CO[C@H]1CN(C)C(=O)c2ccc(NC(=O)C3CC3)cc2OC[C@H](C)N(CC2CC2)C[C@H]1C do in these assays?
PAX8 inh HTS: 6.8; LGR2 inh: -1.7; EWS-Fli inh: -10.1

Results for CCC(=O)N(C)C[C@H]1Oc2cc(C#CC3(O)CCCC3)ccc2S(=O)(=O)N([C@H](C)CO)C[C@H]1C ?
LGR2 inh: 10.8; EWS-Fli inh: -2.1

How did C[C@@H]1CN([C@@H](C)CO)C(=O)c2cccc(NC(=O)Nc3ccc(C(F)(F)F)cc3)c2O[C@@H]1CN(C)C(=O)Nc1cccc2ccccc12 do in these assays?
LGR2 inh: 67.3*; EWS-Fli inh: 2.2

Results for Cc1ccccc1-c1ccc2c(c1)O[C@H](CN(C)C(=O)Nc1ccc(C(F)(F)F)cc1)[C@H](C)CN([C@@H](C)CO)S2(=O)=O ?
PAX8 inh HTS: 76.8*; LGR2 inh: 0.1; EWS-Fli inh: 7.9

What do the screens show for `C[C@@H]1CN([C@@H](C)CO)C(=O)c2cccc(NC(=O)Nc3ccc(C(F)(F)F)cc3)c2O[C@H]1CN(C)C(=O)Nc1cccc2ccccc12`?
LGR2 inh: inconclusive; EWS-Fli inh: 17.0

What do the screens show for `CN(Cc1ccccc1)c1nc(N)c([N+](=O)[O-])c(NCc2ccccc2)n1`?
Shn3 inh set2: 10.5; LMP1 NFkB inh: 71.8*; LGR2 inh: 10.3; MITF TRPM1 inh: -2.6

What do the screens show for `Cc1cc(C)c(S(=O)(=O)N2CCN(C(=O)CCOc3ccccc3C)CC2)c(C)c1`?
Shn3 inh set2: 8.7; PAX8 inh HTS: -7.5; LMP1 NFkB inh: 63.8*; LGR2 inh: -11.8; EWS-Fli inh: -13.5

What do the screens show for `COC/C=C/C1=CC2=CC(=O)C(C)(OC(=O)c3cnc4ccccc4n3)C(=O)C2=CN1Cc1ccccc1` (stereo unspecified)?
Shn3 inh set2: -19.5; PAX8 inh HTS: 80.1*; LMP1 NFkB inh: -6.7; MITF TRPM1 inh: 32.9; EWS-Fli inh: -2.4

How did COc1ccc(CC(=O)Nc2ccc(S(=O)(=O)N(C)C3CCN(C)CC3)cc2)cc1 do in these assays?
Shn3 inh set2: 17.7; PAX8 inh HTS: 5.3; LMP1 NFkB inh: -0.4; LGR2 inh: 1.0; MITF TRPM1 inh: 2.2; EWS-Fli inh: -8.2

What do the screens show for `O=C(CCN1CCN(c2ccccc2F)CC1)c1ccc(Br)cc1`?
Shn3 inh set2: -9.5; LMP1 NFkB inh: -5.5; MITF TRPM1 inh: -6.7

Results for Cc1ccc(-n2nc3c(N4CCC(C(=O)NCc5ccccc5C)CC4)nnc(C)c3c2C)cc1 ?
Shn3 inh set2: 31.8; LMP1 NFkB inh: 1.6; MITF TRPM1 inh: 93.8*

Results for Cc1ccccc1-c1ccc2c(c1)O[C@H](CN(C)C(=O)Nc1ccc(C(F)(F)F)cc1)[C@@H](C)CN([C@H](C)CO)S2(=O)=O ?
PAX8 inh HTS: 77.1*; LGR2 inh: 14.4; EWS-Fli inh: 9.0

What do the screens show for `COc1cc(C(=O)Nc2nc(-c3cccs3)cs2)cc(OC)c1OC`?
Shn3 inh set2: 23.0; LMP1 NFkB inh: 14.4; LGR2 inh: 59.2*; MITF TRPM1 inh: 0.8; EWS-Fli inh: -56.8

Results for Cc1ccc(N2CN(Cc3cccnc3)CNC2=S)c(C)c1 ?
Shn3 inh set2: -2.3; PAX8 inh HTS: 2.7; LMP1 NFkB inh: -1.2; LGR2 inh: 28.2; MITF TRPM1 inh: -1.0

Results for C/C=C/c1cnc2c(c1)C(=O)N([C@@H](C)CO)C[C@H](C)[C@H](CN(C)C(=O)NC1CCCCC1)O2 ?
PAX8 inh HTS: -8.2; LGR2 inh: 4.9; EWS-Fli inh: -6.5

What do the screens show for `Cc1ccc(N=Nc2cc(C)ccc2N)cc1`?
Shn3 inh set2: -8.0; PAX8 inh HTS: -5.7; LMP1 NFkB inh: -59.2; LGR2 inh: 67.8*; MITF TRPM1 inh: 2.9; EWS-Fli inh: 43.3

What do the screens show for `Cc1cc(C(=O)Nc2cccc3c2O[C@H](CN(C)C(=O)Nc2c(C)noc2C)[C@H](C)CN([C@@H](C)CO)C3=O)n(C)n1`?
LGR2 inh: -5.2; EWS-Fli inh: -13.4

Results for CN1C/C(=C/c2ccncc2)C(=O)/C(=C/c2ccncc2)C1 ?
Shn3 inh set2: -1.7; PAX8 inh HTS: -18.4; LMP1 NFkB inh: 3.7; LGR2 inh: 1.1; MITF TRPM1 inh: 8.5; EWS-Fli inh: 56.2*

Results for CCCCC(=O)NC(c1ccccc1Cl)c1ccc2cccnc2c1O (stereo unspecified) ?
Shn3 inh set2: 87.9*; PAX8 inh HTS: 85.3*; LMP1 NFkB inh: 71.9*; LGR2 inh: 22.0; MITF TRPM1 inh: 70.9*; EWS-Fli inh: 28.9

How did COc1ccc2c3c(n(C)c2c1)[C@H](CO)N(C)CC31CN(C(=O)Nc2cccc(F)c2)C1 do in these assays?
LGR2 inh: -4.0; EWS-Fli inh: -5.0

How did CC1(C)Cc2c(sc3c2c(=O)n(Cc2ccccc2)c2nncn32)CO1 do in these assays?
Shn3 inh set2: 7.2; LMP1 NFkB inh: 54.0*; MITF TRPM1 inh: -5.0

What do the screens show for `C[C@@H]1CN([C@@H](C)CO)C(=O)c2cc(-c3ccc(C#N)cc3)cnc2O[C@H]1CN(C)CC1CCCC1`?
PAX8 inh HTS: 8.0; LGR2 inh: 9.4; EWS-Fli inh: 9.7

How did C[C@@H]1CN([C@@H](C)CO)S(=O)(=O)c2ccc(C#Cc3ccncc3)cc2O[C@@H]1CN(C)C(=O)C1CCCCC1 do in these assays?
PAX8 inh HTS: 76.3*; LGR2 inh: -1.4; EWS-Fli inh: 31.8

Results for CCCCCCCCSC1=CC(=O)C(OC)=C(OC)C1=O ?
Shn3 inh set2: 94.9*; PAX8 inh HTS: 26.8; LMP1 NFkB inh: -3.4; LGR2 inh: 36.4; EWS-Fli inh: 42.1

What do the screens show for `Cc1ccc(NC(=O)Nn2cnnc2)cc1Cl`?
Shn3 inh set2: 32.2; PAX8 inh HTS: -4.9; LMP1 NFkB inh: 2.9; LGR2 inh: 6.0; MITF TRPM1 inh: -5.3

Results for O=C(Nc1cccc(N2C(=O)C=CC2=O)c1)c1cccs1 ?
Shn3 inh set2: 21.6; PAX8 inh HTS: 66.4*; LMP1 NFkB inh: -1.4; LGR2 inh: 12.9; MITF TRPM1 inh: 72.8*; EWS-Fli inh: 28.4

What do the screens show for `COc1cc(C=C2CCCC(=Cc3ccc(OCC4CO4)c(OC)c3)C2=O)ccc1OCC1CO1` (stereo unspecified)?
Shn3 inh set2: 54.4; PAX8 inh HTS: 29.7; LMP1 NFkB inh: 48.9*; LGR2 inh: 38.5; EWS-Fli inh: 67.6*
